# Bioassay records from PubChem.
# A selection: hits, their analogues and other compounds. The true share with any hit is near 2.9%.
# S1P3 antag: antagonists of human S1P3 receptor. AID 485. Q99500. inhibition, % at 4.98 µM. CHO S1P3 NFAT-BLA reporter, FRET fluorescence, antagonist mode. actives 0.27% (n = 170,000);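 active = inhibition above the plate cutoff, the mean inhibition of test wells on that plate plus 3 SD, cut at about 28% in these data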;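 also: cells challenged with S1P at its EC80 of 0.8 µM; blue over green emission ratio from cleaved BLA substrate after 4 h stimulation; 0% = S1P-stimulated wells and 100% = unstimulated DMSO-only wells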
# S1P4 agonist: agonists of human S1P4 receptor; O95977; S1P4-expressing cell line, agonist reporter assay; activation, % at 4.98 µM; actives 0.35% (n = 220,000); AID 1509; in the data active = activation above about 11%;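 also: 0% = DMSO vehicle and 100% = reference agonist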
# Target sequence (O95977 whole entry, looked up): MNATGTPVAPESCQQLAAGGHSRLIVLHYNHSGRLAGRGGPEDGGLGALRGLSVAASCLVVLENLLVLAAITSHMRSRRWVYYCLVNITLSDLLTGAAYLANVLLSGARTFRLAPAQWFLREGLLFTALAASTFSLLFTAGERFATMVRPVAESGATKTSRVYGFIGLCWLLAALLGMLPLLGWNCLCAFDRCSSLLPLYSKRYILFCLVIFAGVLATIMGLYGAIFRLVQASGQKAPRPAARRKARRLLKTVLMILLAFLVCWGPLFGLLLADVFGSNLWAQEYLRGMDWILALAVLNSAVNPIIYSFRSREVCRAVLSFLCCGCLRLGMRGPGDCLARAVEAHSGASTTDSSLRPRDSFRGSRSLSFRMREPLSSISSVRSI
# HSF-1 act: increases HSF-1 driven luciferase reporter signal | activation, % at 9 µM | actives 1.7% (n = 300,000) | NIH3T3-HGL HSF-1 luciferase reporter, MG132, 8 h; 100% = twice DMSO control signal;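 active = mean replicate activation of at least 50% with a set share of replicates each reaching 50%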;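 also: 0% = median of the neutral control wells and 100% = twice that signal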
# S1P4 antag: blocks the human S1P4 receptor | O95977 | S1P4-expressing cells, antagonist mode, reporter read-out | inhibition, % at 4.98 µM | actives 0.26% (n = 220,000) | AID 1510; in the data active = inhibition above about 29%;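 also: 0% = wells stimulated with agonist and 100% = vehicle wells without agonist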
# HSF1 inhib: HSF1 inhibition | actives 0.77% (n = 300,000) | activity change, negative = inhibition, % at 7.5 µM (by protocol) | AID 2098 | NIH3T3-HGL HSE-luciferase, MG132-induced, luminescence 8 h; stronger effect = lower value;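 active = more than half of replicate wells show activity change below -50%, luminescence cut by over half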;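 also: luciferase reports HSF-1 transcriptional activity via heat shock element; 0% = median of DMSO wells and -100% = zero luminescence signal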
# Hsp70 act: transcriptional activators of Hsp70. HeLa Hsp70 promoter luciferase reporter, luminescence; scaled: vehicle 0, proteasome-inhibitor control 100%. AID 1203. actives 0.04% (n = 200,000). activation, % at 10 µM;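 active = activation above the mean across all tested compounds plus 3 SD, cutoff set per campaign, cut at about 5.5% in these data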;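 also: 100% = MG132 at 30 µM as the positive control and 0% = DMSO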
# Hsp70 act dose: activates Hsp70 transcription in dose response; AID 1252; shares compounds with Hsp70 act; HeLa hsp70.1pr-luc reporter, luciferase luminescence; calls only at 99 µM; actives 10% (n = 70);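 active = over 50% activation at some tested dose; inactive = under 50% activation at every tested dose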
# The depositor's hits bear a star; i = inactive; nt = no result shown; + = active, no number.
SMILES,S1P3 antag,S1P4 agonist,HSF-1 act,S1P4 antag,HSF1 inhib,Hsp70 act,Hsp70 act dose
COCCC1CCCCN1C(=O)c1ccc2nc(Cc3ccccc3F)oc2c1 (stereo unspecified),nt,nt,16,nt,26,nt,nt
Cc1ccc(CNC(=O)c2cc3c(C)nc4ccccc4c3o2)cc1,nt,-1,7,4,2,0,nt
Cn1nc(C(F)(F)F)c(C#N)c1N1CCN(c2cccc(C(F)(F)F)c2)CC1,nt,1,8,4,0,1,nt
CCCOc1c(Br)cc(C(=O)NCC)cc1OC,-23,-1,2,-7,-6,6.0*,i
CSc1ccccc1NC(=O)c1cc(-c2cccnc2)nc2ccc(Br)cc12,-11,0,-13,0,-4,0,nt
Cc1nn(C)c(C)c1NC(=O)c1ccc(S(=O)(=O)N(C)C)cc1,22,-2,21,-1,1,6.6*,i
Cc1ccc2c(c1)COc1c3ccc(C(=O)NCC4CC4)cc3nn1-2,nt,nt,24,nt,21,nt,nt
CN1C2C=C(N(CCc3c[nH]c4ccccc34)C(=O)c3ccc(Cl)cc3)CC1CC2 (stereo unspecified),nt,-1,-2,10,-3,0,nt
C[C@@H](C(=O)Nc1nc2ccccc2s1)N1C(=O)C2CC=CCC2C1=O (stereo partly specified),-9,0,4,-3,2,0,nt
CCC1CCCCN1S(=O)(=O)c1ccc(NC(=O)c2ccncc2)cc1 (stereo unspecified),nt,nt,2,nt,0,nt,nt
Cc1ccc(-n2c(Cl)c(Cl)nc(Cl)c2=O)cc1,2,2,nt,76*,nt,6.4*,i
c1ccc2c(c1)OCC(c1csc3ncnc(N4CCCCC4)c13)O2 (stereo unspecified),nt,0,11,-10,-7,2,nt
COc1ccc(NC(=O)/C(Cl)=C(/Cl)S(=O)Cc2ccc(Cl)cc2)cn1 (stereo unspecified),44*,4,nt,52*,nt,43*,i
CCOC(=O)c1[nH]c(C)c(/C(O)=C2\C(=O)C(=O)N(CCCN3CCOCC3)C2c2cccs2)c1C (stereo unspecified),-10,-1,17,0,7,nt,nt
O=Cc1s/c(=N\S(=O)(=O)c2ccccc2)n(CCCCl)c1Cl,-2,-1,60*,-2,44,11*,i
COc1cccc(/C=N/N2CCN(c3ccccc3OC)CC2)c1,nt,0,1,-23,3,0,nt
CC(C)c1ccc(C(CC(=O)O)N2Cc3ccccc3C2=O)cc1 (stereo unspecified),nt,nt,35,nt,16,nt,nt
COc1ccc(C(CNC(=O)c2cc3ccccc3o2)N2CCCCC2)cc1 (stereo unspecified),-2,2,-1,-11,1,9.3*,i
N#C/C(=C/c1ccc(N2CCCCCC2)o1)c1ccc(Cl)cc1,nt,1,93*,2,90,6.3*,i
COc1ccc(C(c2c(O)ccc3ccccc23)N2CCOCC2)c(OC)c1 (stereo unspecified),6,1,106*,13,74,6.4*,i
CCOC(=O)C1CCN(c2ccc([N+](=O)[O-])cc2)CC1,-16,0,21,-22,14,5.7*,i
COc1ccc(N=Nc2[nH]c3ccc(C)cc3c2O)cc1,2,-1,-4,-6,-2,5.6*,i
CC(C)(C)C1C/C(=C/c2ccccn2)C(=O)/C(=C/c2ccccn2)C1 (stereo unspecified),-6,0,-31,28,-34,46*,+
O=C(COC(=O)CCN=C1NS(=O)(=O)c2ccccc21)NC1CCCCCCC1,8,0,6,18,-8,nt,nt
Cc1cc(C)nc(SCc2nnc(SCC(=O)Nc3cc(C(F)(F)F)ccc3Cl)o2)n1,3,2,28,3,10,5.7*,i
CC1C/C(=C/c2ccccn2)C(=O)/C(=C/c2ccccn2)C1 (stereo unspecified),2,-2,89*,19,45,314*,+
CCOc1cc(C(=O)Nc2ccncc2)cc(OCC)c1OCC,1,2,0,-6,5,0,nt
